# Data: paper PMC7862700, “An all-to-all approach to the identification of sequence-specific readers for epigenetic DNA modifications on cytosine”
# How the values were obtained:
# Assay in all cases: DAPPL (digital affinity profiling via proximity ligation, sequencing); 10 mM Tris-HCl pH 7.5, 50 mM NaCl, 1 mM DTT, 4% glycerol, room temperature, 30 min; GST-TFs on glutathione beads, 16-mer random dsDNA library, 0.1% formaldehyde crosslink after washing; high values mean tight binding
# Conditions in all cases: protein: recombinant; tags: N-terminal GST; dsDNA, one strand shown
# FLI1 = biological target: T1, FLI1 (Homo sapiens, UniProt Q01543 1-452)
# T1 sequence: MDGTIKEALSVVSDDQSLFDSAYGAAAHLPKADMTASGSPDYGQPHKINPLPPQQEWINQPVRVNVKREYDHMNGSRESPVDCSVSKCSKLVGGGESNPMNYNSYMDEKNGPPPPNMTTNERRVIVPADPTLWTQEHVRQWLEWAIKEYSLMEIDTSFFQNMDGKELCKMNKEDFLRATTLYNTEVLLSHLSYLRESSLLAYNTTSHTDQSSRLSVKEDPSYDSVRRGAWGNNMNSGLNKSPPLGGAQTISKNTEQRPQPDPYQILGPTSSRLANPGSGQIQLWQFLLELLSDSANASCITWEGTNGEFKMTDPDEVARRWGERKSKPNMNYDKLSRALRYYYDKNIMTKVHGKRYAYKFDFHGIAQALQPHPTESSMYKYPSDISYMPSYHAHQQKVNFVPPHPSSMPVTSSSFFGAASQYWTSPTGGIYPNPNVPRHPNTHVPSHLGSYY
# Outline: (§1)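 Binding signal is defined as a hexamer's read frequency for one factor over its frequency for the tag-only sample. To obtain reads, GST-fused human transcription factors were expressed in yeast, captured on glutathione beads, barcoded with DNA and pooled with that sample. Pools met 200 nmole of a 16-mer random double-stranded DNA library in Tris/NaCl/DTT/glycerol buffer for 30 min at room temperature before washing, 0.1% formaldehyde crosslinking, proximity ligation (BsaI/T4 ligase, 1 h, 37 °C), PCR and Illumina NextSeq500 sequencing.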
# ELK1 = biological target: T2, ELK1 (Homo sapiens, UniProt P19419 1-428)
# T2 sequence: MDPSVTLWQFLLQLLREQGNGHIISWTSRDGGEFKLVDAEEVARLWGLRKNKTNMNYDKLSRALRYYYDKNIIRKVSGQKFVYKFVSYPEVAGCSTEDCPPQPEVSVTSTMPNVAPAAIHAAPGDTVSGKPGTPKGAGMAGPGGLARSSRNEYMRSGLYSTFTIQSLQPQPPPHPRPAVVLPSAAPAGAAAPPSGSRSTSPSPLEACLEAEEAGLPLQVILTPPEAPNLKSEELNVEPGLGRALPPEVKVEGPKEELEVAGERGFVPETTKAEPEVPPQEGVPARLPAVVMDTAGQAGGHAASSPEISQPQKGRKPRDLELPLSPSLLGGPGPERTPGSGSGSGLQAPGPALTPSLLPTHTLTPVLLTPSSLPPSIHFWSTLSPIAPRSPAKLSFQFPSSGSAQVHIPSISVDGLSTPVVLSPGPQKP
# Outline: as §1
# GABPA = biological target: T3, GABPA (Homo sapiens, UniProt Q06546 1-454)
# T3 sequence: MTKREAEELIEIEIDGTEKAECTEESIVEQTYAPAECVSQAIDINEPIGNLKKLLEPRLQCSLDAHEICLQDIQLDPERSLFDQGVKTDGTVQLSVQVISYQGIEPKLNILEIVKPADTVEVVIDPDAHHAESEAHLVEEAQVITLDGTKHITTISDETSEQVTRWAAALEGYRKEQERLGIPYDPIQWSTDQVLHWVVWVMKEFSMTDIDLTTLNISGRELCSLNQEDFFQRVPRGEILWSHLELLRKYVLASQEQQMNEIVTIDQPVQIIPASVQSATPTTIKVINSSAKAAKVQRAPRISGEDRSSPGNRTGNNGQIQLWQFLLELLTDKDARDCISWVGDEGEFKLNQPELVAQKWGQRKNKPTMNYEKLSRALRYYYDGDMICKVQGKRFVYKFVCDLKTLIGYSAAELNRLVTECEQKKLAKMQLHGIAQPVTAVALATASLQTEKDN
# Outline: as §1
# ERG = biological target: T4, ERG (Homo sapiens, UniProt P11308 1-479)
# T4 sequence: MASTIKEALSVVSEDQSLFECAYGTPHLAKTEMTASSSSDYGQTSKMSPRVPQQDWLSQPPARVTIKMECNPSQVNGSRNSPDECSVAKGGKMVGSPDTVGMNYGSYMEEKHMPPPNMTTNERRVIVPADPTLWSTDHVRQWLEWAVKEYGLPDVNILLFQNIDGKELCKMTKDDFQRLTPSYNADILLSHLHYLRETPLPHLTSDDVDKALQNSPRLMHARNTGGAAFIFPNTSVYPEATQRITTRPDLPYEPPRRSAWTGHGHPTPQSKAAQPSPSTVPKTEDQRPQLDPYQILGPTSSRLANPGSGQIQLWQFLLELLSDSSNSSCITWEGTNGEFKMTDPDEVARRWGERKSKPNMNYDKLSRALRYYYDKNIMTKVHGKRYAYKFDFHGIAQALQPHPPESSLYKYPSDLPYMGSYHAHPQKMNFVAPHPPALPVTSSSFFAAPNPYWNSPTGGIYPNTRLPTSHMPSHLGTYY
# Outline: as §1
# ELF1 = ELF1 (Homo sapiens, UniProt P32519 1-619)
# Outline: as §1
# EHF = biological target: T5, EHF (Homo sapiens, UniProt Q9NZC4 1-300)
# T5 sequence: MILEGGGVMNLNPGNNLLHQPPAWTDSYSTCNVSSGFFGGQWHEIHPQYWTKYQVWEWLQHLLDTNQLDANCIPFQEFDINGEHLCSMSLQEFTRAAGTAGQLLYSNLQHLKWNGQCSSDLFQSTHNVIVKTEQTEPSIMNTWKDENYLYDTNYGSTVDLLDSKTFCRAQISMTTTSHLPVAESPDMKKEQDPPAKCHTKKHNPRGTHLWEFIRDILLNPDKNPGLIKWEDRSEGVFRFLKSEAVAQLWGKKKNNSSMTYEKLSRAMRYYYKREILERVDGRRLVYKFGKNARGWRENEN
# Outline: as §1
# SPI1 = SPI1 (Homo sapiens, UniProt P17947 1-270)
# Outline: as §1
# SPIB = SPIB (Homo sapiens, UniProt Q01892 1-262)
# Outline: as §1
# FEV = biological target: T6, FEV (Homo sapiens, UniProt Q99581 1-238)
# T6 sequence: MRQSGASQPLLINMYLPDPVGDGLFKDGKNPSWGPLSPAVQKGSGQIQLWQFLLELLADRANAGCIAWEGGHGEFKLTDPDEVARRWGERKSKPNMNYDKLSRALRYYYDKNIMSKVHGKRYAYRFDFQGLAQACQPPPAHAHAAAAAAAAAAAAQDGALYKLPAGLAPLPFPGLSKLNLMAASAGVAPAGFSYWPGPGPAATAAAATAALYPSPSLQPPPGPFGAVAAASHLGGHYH
# Outline: as §1
# ETV5 = ETV5 (Homo sapiens, UniProt P41161 1-510)
# Outline: as §1
# SPIC = biological target: T7, SPIC (Homo sapiens, UniProt Q8N5J4 1-248)
# T7 sequence: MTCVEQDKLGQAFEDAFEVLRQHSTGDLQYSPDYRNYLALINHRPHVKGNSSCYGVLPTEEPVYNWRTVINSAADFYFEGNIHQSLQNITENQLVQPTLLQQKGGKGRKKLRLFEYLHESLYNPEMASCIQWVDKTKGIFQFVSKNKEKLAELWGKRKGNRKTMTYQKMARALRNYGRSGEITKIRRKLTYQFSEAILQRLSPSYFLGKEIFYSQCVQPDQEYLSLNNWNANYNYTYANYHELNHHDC
# Outline: as §1
# ELF4 = ELF4 (Homo sapiens, UniProt Q99607 1-663)
# Outline: as §1
# ETV1 = ETV1 (Homo sapiens, UniProt P50549 1-477)
# Outline: as §1
# ERF = biological target: T8, ERF (Homo sapiens, UniProt P50548 1-548)
# T8 sequence: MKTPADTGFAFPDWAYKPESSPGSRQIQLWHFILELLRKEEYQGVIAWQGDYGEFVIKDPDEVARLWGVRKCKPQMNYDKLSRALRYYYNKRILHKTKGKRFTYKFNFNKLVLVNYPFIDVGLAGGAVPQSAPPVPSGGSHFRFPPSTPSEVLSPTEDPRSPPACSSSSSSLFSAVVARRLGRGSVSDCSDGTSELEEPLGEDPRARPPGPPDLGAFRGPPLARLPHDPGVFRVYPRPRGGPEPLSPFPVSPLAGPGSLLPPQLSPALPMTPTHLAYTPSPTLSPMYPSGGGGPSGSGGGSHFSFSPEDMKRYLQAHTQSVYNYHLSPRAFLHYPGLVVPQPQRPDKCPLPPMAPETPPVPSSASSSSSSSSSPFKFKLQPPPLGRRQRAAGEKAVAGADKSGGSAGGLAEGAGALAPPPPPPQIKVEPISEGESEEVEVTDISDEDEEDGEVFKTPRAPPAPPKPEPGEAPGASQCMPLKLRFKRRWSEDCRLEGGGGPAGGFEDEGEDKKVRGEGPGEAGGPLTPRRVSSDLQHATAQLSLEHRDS
# Outline: as §1
# ETV3L = biological target: T9, ETV3L (Homo sapiens, UniProt Q6ZN32 1-361)
# T9 sequence: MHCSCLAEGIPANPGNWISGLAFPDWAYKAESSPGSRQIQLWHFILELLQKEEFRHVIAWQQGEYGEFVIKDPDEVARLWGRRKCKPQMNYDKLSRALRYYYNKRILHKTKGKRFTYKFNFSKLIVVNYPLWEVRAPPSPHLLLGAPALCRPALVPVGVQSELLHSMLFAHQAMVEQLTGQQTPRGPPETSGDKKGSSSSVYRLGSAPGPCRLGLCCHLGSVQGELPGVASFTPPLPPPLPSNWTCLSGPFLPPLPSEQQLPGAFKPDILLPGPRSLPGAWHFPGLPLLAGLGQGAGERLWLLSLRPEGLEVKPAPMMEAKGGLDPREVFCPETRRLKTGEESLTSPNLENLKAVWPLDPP
# Outline: as §1
# ETS2 = biological target: T10, ETS2 (Homo sapiens, UniProt P15036 1-469)
# T10 sequence: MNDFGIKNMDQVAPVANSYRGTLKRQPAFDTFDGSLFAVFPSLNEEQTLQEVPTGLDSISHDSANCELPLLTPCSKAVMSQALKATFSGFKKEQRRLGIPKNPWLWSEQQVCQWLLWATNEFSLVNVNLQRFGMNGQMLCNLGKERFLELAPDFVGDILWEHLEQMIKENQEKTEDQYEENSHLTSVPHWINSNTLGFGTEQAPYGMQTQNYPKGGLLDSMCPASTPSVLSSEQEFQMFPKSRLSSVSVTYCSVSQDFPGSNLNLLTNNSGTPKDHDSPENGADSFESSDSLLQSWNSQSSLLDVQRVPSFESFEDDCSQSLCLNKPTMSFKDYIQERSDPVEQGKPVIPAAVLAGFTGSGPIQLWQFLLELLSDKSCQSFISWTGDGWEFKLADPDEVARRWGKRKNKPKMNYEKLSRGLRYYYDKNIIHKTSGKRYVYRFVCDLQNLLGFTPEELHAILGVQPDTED
# Outline: as §1
# ETV6 = ETV6 (Homo sapiens, UniProt P41212 1-452)
# Outline: as §1
# ELF4, sequence (Q99607 whole entry): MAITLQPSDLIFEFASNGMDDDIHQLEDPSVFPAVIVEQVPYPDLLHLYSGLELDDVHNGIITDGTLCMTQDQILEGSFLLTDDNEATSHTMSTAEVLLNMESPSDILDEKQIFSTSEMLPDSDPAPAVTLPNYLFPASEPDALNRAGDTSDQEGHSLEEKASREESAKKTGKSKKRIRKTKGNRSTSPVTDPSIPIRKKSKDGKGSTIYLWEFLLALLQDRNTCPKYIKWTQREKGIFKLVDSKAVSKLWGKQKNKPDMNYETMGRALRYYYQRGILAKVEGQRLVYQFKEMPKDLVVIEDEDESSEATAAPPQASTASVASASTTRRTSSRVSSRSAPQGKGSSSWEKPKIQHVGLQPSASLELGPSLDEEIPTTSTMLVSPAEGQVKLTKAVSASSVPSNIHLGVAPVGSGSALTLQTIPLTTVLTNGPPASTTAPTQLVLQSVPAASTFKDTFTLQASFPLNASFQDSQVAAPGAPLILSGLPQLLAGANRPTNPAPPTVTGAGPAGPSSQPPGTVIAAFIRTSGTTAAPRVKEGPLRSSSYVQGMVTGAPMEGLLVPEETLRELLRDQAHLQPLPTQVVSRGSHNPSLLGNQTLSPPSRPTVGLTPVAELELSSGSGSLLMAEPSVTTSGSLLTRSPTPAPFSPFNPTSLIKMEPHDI
# ETV6, sequence (P41212 whole entry): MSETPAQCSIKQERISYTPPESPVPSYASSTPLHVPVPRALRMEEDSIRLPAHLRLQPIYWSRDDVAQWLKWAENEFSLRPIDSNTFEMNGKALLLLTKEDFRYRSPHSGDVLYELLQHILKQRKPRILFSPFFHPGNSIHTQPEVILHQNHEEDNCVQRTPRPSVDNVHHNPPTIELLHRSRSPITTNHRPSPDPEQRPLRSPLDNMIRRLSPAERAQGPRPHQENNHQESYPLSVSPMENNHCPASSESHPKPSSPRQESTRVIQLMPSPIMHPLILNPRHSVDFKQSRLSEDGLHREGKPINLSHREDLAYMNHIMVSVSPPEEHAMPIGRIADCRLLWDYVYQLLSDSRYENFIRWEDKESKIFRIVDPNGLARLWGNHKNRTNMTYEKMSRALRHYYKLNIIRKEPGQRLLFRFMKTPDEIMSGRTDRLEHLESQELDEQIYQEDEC
# ETV5, sequence (P41161 whole entry): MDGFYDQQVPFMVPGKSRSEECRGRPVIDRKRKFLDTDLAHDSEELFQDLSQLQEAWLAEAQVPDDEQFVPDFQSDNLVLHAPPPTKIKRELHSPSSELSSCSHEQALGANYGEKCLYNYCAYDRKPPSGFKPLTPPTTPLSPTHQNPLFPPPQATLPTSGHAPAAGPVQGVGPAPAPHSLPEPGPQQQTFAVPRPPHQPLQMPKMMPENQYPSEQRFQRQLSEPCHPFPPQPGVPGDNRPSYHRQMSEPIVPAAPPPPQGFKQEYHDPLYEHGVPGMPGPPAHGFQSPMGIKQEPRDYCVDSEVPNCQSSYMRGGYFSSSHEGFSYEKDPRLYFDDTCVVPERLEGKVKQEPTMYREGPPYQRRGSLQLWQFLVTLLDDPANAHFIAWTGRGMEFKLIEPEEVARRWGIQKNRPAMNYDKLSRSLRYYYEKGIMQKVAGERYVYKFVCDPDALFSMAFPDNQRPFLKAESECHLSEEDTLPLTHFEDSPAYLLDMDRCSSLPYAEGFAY
# ETV1, sequence (P50549 whole entry): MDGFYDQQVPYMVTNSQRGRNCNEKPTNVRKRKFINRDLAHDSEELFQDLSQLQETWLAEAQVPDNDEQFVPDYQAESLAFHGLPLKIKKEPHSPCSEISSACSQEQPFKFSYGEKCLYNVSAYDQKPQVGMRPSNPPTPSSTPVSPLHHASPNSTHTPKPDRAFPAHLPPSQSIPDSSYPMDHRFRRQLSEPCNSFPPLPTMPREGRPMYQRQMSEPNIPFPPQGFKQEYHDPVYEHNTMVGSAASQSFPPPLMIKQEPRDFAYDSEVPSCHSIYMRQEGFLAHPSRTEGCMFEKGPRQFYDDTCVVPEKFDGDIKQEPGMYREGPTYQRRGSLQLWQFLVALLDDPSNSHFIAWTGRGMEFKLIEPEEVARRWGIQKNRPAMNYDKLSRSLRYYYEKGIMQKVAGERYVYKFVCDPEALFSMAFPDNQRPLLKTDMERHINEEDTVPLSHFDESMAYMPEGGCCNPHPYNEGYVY
# SPIB, sequence (Q01892 whole entry): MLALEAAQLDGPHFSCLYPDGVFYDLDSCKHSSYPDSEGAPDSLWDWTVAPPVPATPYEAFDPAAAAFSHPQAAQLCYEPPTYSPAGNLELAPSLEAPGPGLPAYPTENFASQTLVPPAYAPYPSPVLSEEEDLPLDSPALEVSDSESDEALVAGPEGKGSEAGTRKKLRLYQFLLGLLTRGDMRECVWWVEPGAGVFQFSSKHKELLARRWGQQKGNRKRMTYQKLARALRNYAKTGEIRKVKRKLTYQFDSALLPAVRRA
# ELF1, sequence (P32519 whole entry): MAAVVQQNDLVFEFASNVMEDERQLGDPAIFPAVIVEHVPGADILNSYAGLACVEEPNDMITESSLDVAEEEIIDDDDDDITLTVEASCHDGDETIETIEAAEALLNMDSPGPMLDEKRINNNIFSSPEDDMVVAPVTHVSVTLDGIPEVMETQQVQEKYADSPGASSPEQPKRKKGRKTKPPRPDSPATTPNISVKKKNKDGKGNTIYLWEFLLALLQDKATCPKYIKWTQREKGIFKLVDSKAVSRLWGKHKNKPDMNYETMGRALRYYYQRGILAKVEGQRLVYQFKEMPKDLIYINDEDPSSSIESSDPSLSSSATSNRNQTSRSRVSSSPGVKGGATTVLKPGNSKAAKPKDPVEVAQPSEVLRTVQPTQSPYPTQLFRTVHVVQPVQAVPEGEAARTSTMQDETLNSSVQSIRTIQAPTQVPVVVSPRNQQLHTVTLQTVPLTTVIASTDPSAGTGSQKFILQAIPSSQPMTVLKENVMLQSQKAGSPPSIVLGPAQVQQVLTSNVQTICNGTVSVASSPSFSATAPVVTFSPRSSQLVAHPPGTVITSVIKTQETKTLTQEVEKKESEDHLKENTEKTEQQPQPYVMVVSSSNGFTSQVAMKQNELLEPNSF
sequence,measurement,setting,value
AGTATG,binding signal,FLI1,"1.05 fold enrichment (6-mer frequency, TF over GST control)"
same,binding signal,ELK1,"1.01 fold enrichment (6-mer frequency, TF over GST control)"
same,binding signal,GABPA,"1.03 fold enrichment (6-mer frequency, TF over GST control)"
same,binding signal,ERG,"1 fold enrichment (6-mer frequency, TF over GST control)"
same,binding signal,ELF1,"1.04 fold enrichment (6-mer frequency, TF over GST control)"
same,binding signal,EHF,"1.11 fold enrichment (6-mer frequency, TF over GST control)"
same,binding signal,SPI1,"1.08 fold enrichment (6-mer frequency, TF over GST control)"
same,binding signal,SPIB,"1.11 fold enrichment (6-mer frequency, TF over GST control)"
same,binding signal,FEV,"1.02 fold enrichment (6-mer frequency, TF over GST control)"
same,binding signal,ETV5,"1.02 fold enrichment (6-mer frequency, TF over GST control)"
same,binding signal,SPIC,"1.04 fold enrichment (6-mer frequency, TF over GST control)"
same,binding signal,ELF4,"1.04 fold enrichment (6-mer frequency, TF over GST control)"
same,binding signal,ETV1,"1.02 fold enrichment (6-mer frequency, TF over GST control)"
same,binding signal,ERF,"1.02 fold enrichment (6-mer frequency, TF over GST control)"
same,binding signal,ETV3L,"1.13 fold enrichment (6-mer frequency, TF over GST control)"
same,binding signal,ETS2,"1.09 fold enrichment (6-mer frequency, TF over GST control)"
same,binding signal,ETV6,"1 fold enrichment (6-mer frequency, TF over GST control)"
